From the supplement of paper PMC7366291
Where a name gives a salt, the structure may show the parent alone. ± gives the standard deviation or the standard deviation of the averaged measurements.

These compounds were tested on Danio rerio Tg(wt1b:EGFP) embryo, pronephros (assay: glomerular separation, fold change vs DMSO control; higher = glomeruli further apart (abnormal)). Conditions: 25 µM; exposure: 24-48 hpf.
Summary of the method: (§1)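 Dechorionated Tg(wt1b:EGFP) zebrafish embryos were kept from 24 to 48 hpf at 28.5°C in HEPES-buffered E3 containing 0.003% PTU, 0.5% DMSO and 25 μM compound. The pronephroi were then imaged from the dorsal side in agarose-filled 96-well plates at 470 nm with 10 z-slices, and 16 reference points were placed by hand on maximum projections in Fiji so that a macro could calculate distances and angles. Values lying more than 2 SD from the mean of a feature were discarded. Every feature is given as a fold change against the mean of DMSO-treated embryos from the same day.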

SMILES | glomerular separation
COc1ccc(C(CN(C)C)C2(O)CCCCC2)cc1 (stereo not drawn) [Venlafaxine] | 0.684 ± 0.13
CC[N+]1(C)CCCC(OC(=O)C(O)(c2ccccc2)c2ccccc2)C1 (stereo not drawn) [Pipenzolate bromide] | 0.89 ± 0.28
C=C1C[C@@H]2[C@H](CC[C@]3(C)C(=O)CC[C@@H]23)[C@@]2(C)C=CC(=O)C=C12 [Exemestane] | 0.893 ± 0.38
S=C(NC1CCCCC1)N1CCC(c2cnc[nH]2)CC1 [Thioperamide maleate] | 1.28 ± 0.6
CC(=O)O[C@H]1CC[C@@]2(C)C(=CC[C@@H]3[C@@H]2CC[C@]2(C)C(=O)CC[C@@H]32)C1 [Dehydroisoandosterone 3-acetate] | 1.13 ± 0.35
CC[C@@H](CO)NC(=O)[C@@H]1C=C2c3cccc4[nH]cc(c34)C[C@H]2N(C)C1 [Methylergometrine maleate] | 1.12 ± 0.46
C[N+]1([O-])[C@@H]2C[C@@H](OC(=O)[C@H](CO)c3ccccc3)C[C@H]1[C@@H]1O[C@@H]12 (stereo partly drawn) [Scopolamin-N-oxide hydrobromide] | 0.883 ± 0.35
CCOC(=O)c1cncn1[C@H](C)c1ccccc1 [Etomidate] | 0.978 ± 0.27
CC(C)C[C@H]1C(=O)N2CCC[C@H]2[C@]2(O)O[C@](NC(=O)[C@@H]3C=C4c5cccc6[nH]c(Br)c(c56)C[C@H]4N(C)C3)(C(C)C)C(=O)N12 [Bromocryptine mesylate] | 1.01 ± 0.34
Cc1cccc(C)c1NC1=NCCCS1 [Xylazine] | 0.757 ± 0.26
c1ccc2c(c1)OCC(C1=NCCN1)O2 (stereo not drawn) [Idazoxan hydrochloride] | 0.851 ± 0.4
CCN(C)C(=O)Oc1cccc([C@H](C)N(C)C)c1 [Rivastigmine] | 1.1 ± 0.33
CCC1(CC)C(=O)C=CNC1=O [Pyrithyldione] | 0.785 ± 0.31
CN(C)C(=O)Oc1cccc([N+](C)(C)C)c1 [Neostigmine bromide] | 0.984 ± 0.28
NCC(O)c1ccc(O)cc1 (racemic) [(+,-)-Octopamine hydrochloride] | 0.97 ± 0.66
C[C@]12CC[C@H](O)C[C@@H]1CC[C@@H]1[C@@H]2CC[C@]2(C)C(=O)CC[C@@H]12 [Epiandrosterone] | 1.72 ± 0.71
CC(C)c1c(CN(C)C(C)Cc2ccccc2)n(C)n(-c2ccccc2)c1=O (stereo not drawn) [Famprofazone] | 0.985 ± 0.39
CCN(CC)C(C)C(=O)c1ccccc1 (stereo not drawn) [Amfepramone hydrochloride] | 0.872 ± 0.24
C[C@]12CC[C@H](O)C[C@H]1CC[C@@H]1[C@@H]2CC[C@]2(C)[C@@H](C3=CC(=O)OC3)CC[C@]12O [Digitoxigenin] | 1.38 ± 0.71
CCC(=O)O[C@@](Cc1ccccc1)(c1ccccc1)[C@@H](C)CN(C)C [Levopropoxyphene napsylate] | 1.29 ± 0.53
CC(Cc1ccccc1)NCCC(c1ccccc1)c1ccccc1 (stereo not drawn) [Prenylamine lactate] | 1.05 ± 0.22
CC(=O)O[C@H]1C[C@@H]2CC[C@@H]3[C@H](CC[C@@]4(C)[C@H]3C[C@H]([N+]3(C)CCCCC3)[C@@H]4OC(C)=O)[C@@]2(C)C[C@@H]1[N+]1(C)CCCCC1 [Pancuronium bromide] | 1.23 ± 0.41

What follows are compounds tested on Danio rerio Tg(wt1b:EGFP) embryo, pronephros (assay: glomerular width (mean of left and right), fold change vs DMSO control; higher = wider glomerulus). Conditions: 25 µM; exposure: 24-48 hpf.
Summary of the method: as §1

SMILES | glomerular width
O=P1(NCCCl)OCCCN1CCCl (stereo not drawn) [Ifosfamide] | 0.999 ± 0.045
C[C@]12CC[C@@H]3c4ccc(OC(=O)N(CCCl)CCCl)cc4CC[C@H]3[C@@H]1CC[C@@H]2O [Estramustine] | 0.792 ± 0.018
CNCC(O)c1ccc(O)cc1 (racemic) [(+,-)-Synephrine] | 0.959 ± 0.015
C[C@]12CCC(=O)C=C1CC[C@@H]1[C@@H]2C(=O)C[C@]2(C)C(=O)CC[C@@H]12 [Adrenosterone] | 1.005 ± 0.0024
CC(C)C[C@H](CN)CC(=O)O [Pregabalin] | 0.9518 ± 0.0028
C[N+]1(C)CCOC(O)(c2ccc(-c3ccc(C4(O)C[N+](C)(C)CCO4)cc3)cc2)C1 (stereo not drawn) [Hemicholinium bromide] | 0.95 ± 0.00098
CC(=O)OC1CN2CCC1CC2 (stereo not drawn) [Aceclidine Hydrochloride] | 1.053 ± 0.01
C=CCN1CC[C@]23c4c5ccc(O)c4O[C@H]2C(=O)CC[C@@]3(O)[C@H]1C5 [Naloxone hydrochloride] | 1.01 ± 0.055
NC(=O)C[S+]([O-])C(c1ccccc1)c1ccccc1 (stereo not drawn) [Modafinil] | 1.09 ± 0.073
O=[N+]([O-])O[C@@H]1CO[C@H]2[C@@H]1OC[C@@H]2O [Isosorbide mononitrate] | 1.04 ± 0.019
CNC(C)(C)Cc1ccccc1 [Mephentermine hemisulfate] | 1.08 ± 0.036
C#C[C@]1(O)CC[C@H]2[C@@H]3CCC4=CC(=O)CCC4=C3C=C[C@@]21CC [Gestrinone] | 1.119 ± 0.0059
CN1[C@@H]2CC[C@H]1C[C@@H](OC(=O)[C@H](CO)c1ccccc1)C2 [Hyoscyamine (L)] | 1.06 ± 0.03
CCCC(C)(COC(N)=O)COC(=O)NC(C)C (stereo not drawn) [Carisoprodol] | 1.14 ± 0.026
COc1ccc(C(CN(C)C)C2(O)CCCCC2)cc1 (stereo not drawn) [Venlafaxine] | 1.023 ± 0.0059
CC[N+]1(C)CCCC(OC(=O)C(O)(c2ccccc2)c2ccccc2)C1 (stereo not drawn) [Pipenzolate bromide] | 1.051 ± 0.0016
C=C1C[C@@H]2[C@H](CC[C@]3(C)C(=O)CC[C@@H]23)[C@@]2(C)C=CC(=O)C=C12 [Exemestane] | 0.932 ± 0.065
S=C(NC1CCCCC1)N1CCC(c2cnc[nH]2)CC1 [Thioperamide maleate] | 0.974 ± 0.011

SMILES | glomerular width
CC(=O)O[C@H]1CC[C@@]2(C)C(=CC[C@@H]3[C@@H]2CC[C@]2(C)C(=O)CC[C@@H]32)C1 [Dehydroisoandosterone 3-acetate] | 0.896 ± 0.056
CC[C@@H](CO)NC(=O)[C@@H]1C=C2c3cccc4[nH]cc(c34)C[C@H]2N(C)C1 [Methylergometrine maleate] | 0.927 ± 0.056
C[N+]1([O-])[C@@H]2C[C@@H](OC(=O)[C@H](CO)c3ccccc3)C[C@H]1[C@@H]1O[C@@H]12 (stereo partly drawn) [Scopolamin-N-oxide hydrobromide] | 1.03 ± 0.018
CCOC(=O)c1cncn1[C@H](C)c1ccccc1 [Etomidate] | 0.949 ± 0.067
CC(C)C[C@H]1C(=O)N2CCC[C@H]2[C@]2(O)O[C@](NC(=O)[C@@H]3C=C4c5cccc6[nH]c(Br)c(c56)C[C@H]4N(C)C3)(C(C)C)C(=O)N12 [Bromocryptine mesylate] | 1.12 ± 0.012
Cc1cccc(C)c1NC1=NCCCS1 [Xylazine] | 0.997 ± 0.018
c1ccc2c(c1)OCC(C1=NCCN1)O2 (stereo not drawn) [Idazoxan hydrochloride] | 0.99138 ± 0.00087
CCN(C)C(=O)Oc1cccc([C@H](C)N(C)C)c1 [Rivastigmine] | 0.8935 ± 0.007
CCC1(CC)C(=O)C=CNC1=O [Pyrithyldione] | 1.034 ± 0.0093
CN(C)C(=O)Oc1cccc([N+](C)(C)C)c1 [Neostigmine bromide] | 0.859 ± 0.034
NCC(O)c1ccc(O)cc1 (racemic) [(+,-)-Octopamine hydrochloride] | 0.94 ± 0.042
C[C@]12CC[C@H](O)C[C@@H]1CC[C@@H]1[C@@H]2CC[C@]2(C)C(=O)CC[C@@H]12 [Epiandrosterone] | 0.905 ± 0.061
CC(C)c1c(CN(C)C(C)Cc2ccccc2)n(C)n(-c2ccccc2)c1=O (stereo not drawn) [Famprofazone] | 0.985 ± 0.031
CCN(CC)C(C)C(=O)c1ccccc1 (stereo not drawn) [Amfepramone hydrochloride] | 0.97173 ± 0.00026
C[C@]12CC[C@H](O)C[C@H]1CC[C@@H]1[C@@H]2CC[C@]2(C)[C@@H](C3=CC(=O)OC3)CC[C@]12O [Digitoxigenin] | 1.0869 ± 0.00048
CCC(=O)O[C@@](Cc1ccccc1)(c1ccccc1)[C@@H](C)CN(C)C [Levopropoxyphene napsylate] | 1.05 ± 0.037
CC(Cc1ccccc1)NCCC(c1ccccc1)c1ccccc1 (stereo not drawn) [Prenylamine lactate] | 1.07 ± 0.071
CC(=O)O[C@H]1C[C@@H]2CC[C@@H]3[C@H](CC[C@@]4(C)[C@H]3C[C@H]([N+]3(C)CCCCC3)[C@@H]4OC(C)=O)[C@@]2(C)C[C@@H]1[N+]1(C)CCCCC1 [Pancuronium bromide] | 0.928 ± 0.13
